Values joined by “and” are separate entries in the source; they are usually repeats but may differ in a detail not shown here. Identical values can stand only once. A number with no mark means an inactive call. Inconclusive results are not listed. Entries that show only a call come without a potency. Active and inactive are the calls of the source. Unless noted, calls follow the shape of the dose curve; as a rule, active = well fitted curve in the direction sought with a large enough effect in the repeat runs; inconclusive = weak or mixed curves; inactive = no such curve, though single readings can be large; an effect the other way counts as inactive or inconclusive.
Columns and labels:
[1] = qHTS assay to identify small molecule agonists of the hypoxia (HIF-1) signaling pathway - cell viability counter screen (AID 1224844; calls by dose curve; also: nearly all actives have a fitted effect of over 50% in size)
How it was run: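 Cells (HRE-bla ME-180, 2,000 per well) sat 5 hrs at 37C, got compound for 17 hrs, were read for CCF4-AM FRET, and were finally lysed with CellTiter-Glo for a 30 min room-temperature luminescence read.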

[2] = qHTS assay to identify small molecule agonists of H2AX (AID 1224845; active = well fitted activation curve with a large enough effect in the signal ratio in the repeat runs, not every such curve was filed as active; the % refers to the signal ratio)
How it was run: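 Wild-type CHO-K1 cells, plated overnight, exposed 3hr at 37C to 15 concentrations (0.76% DMSO final). Lysed, then HTRF anti-pH2AX (S139) cryptate and anti-H2AX-d2 antibodies, 24 hr room temperature; 665/620 nm emission read.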

[3] = qHTS assay to identify small molecule agonists of the hypoxia (HIF-1) signaling pathway (AID 1224846; active = well fitted activation curve with a large enough effect in the signal ratio in the repeat runs, not every such curve was filed as active; the % refers to the signal ratio)
How it was run: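 A low-serum medium (0.5% dialyzed FBS) holding 2,000 HRE-bla ME-180 cells per well is preincubated for 5 hrs, dosed with compounds by pintool, and kept a further 17 hrs at 37C, 5% CO2 before CCF4-AM FRET detection of beta-lactamase.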

[4] = qHTS RealTime-Glo MT Cell Viability Assay in HepG2 cells - 24 hour (AID 1224867); also: nearly all actives have a fitted effect of over 50% in size
How it was run: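 HepG2 cells (600/well) were dispensed with RealTime-Glo reagents, incubated 5 h at 37 °C, then treated with compounds in DMSO for up to 40 h. Nonlytic NanoLuc luminescence reflecting viable cells was read at each stated time point.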

[5] = qHTS RealTime-Glo MT Cell Viability Assay in HEK293 cells - 32 hour (AID 1224868); also: nearly all actives have a fitted effect of over 50% in size; also: potency is read from the fitted curve at half-maximal effect
How it was run: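 HEK293 cells seeded with NanoLuc/prosubstrate reagent, rested 5 h at 37 C, then dosed and kept at 37 C up to 40 h. Nonlytic real-time luminescence from viable cells read at 0, 8, 16, 24, 32 and 40 h.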

[6] = A CellTox Green Cytotoxicity Assay to monitor cytotoxicity in HEK293 cells - 0 hour (AID 1224869); also: nearly all actives have a fitted effect of over 50% in size
How it was run: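 Fluorescence intensity, read at 0, 8, 16, 24, 32 and 40 h of compound treatment, reflected dye binding to DNA of dead HEK293 cells; compounds (23 nL, DMSO) were added 5 h after plating cells with reagent.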

[7] = qHTS RealTime-Glo MT Cell Viability Assay in HepG2 cells - 40 hour (AID 1224870); also: nearly all actives have a fitted effect of over 50% in size
How it was run: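 HepG2 cells (600/well) mixed with RealTime-Glo MT reagent, settled 5 h at 37 C/5% CO2 before compound addition. Nonlytic NanoLuc luminescence from viable-cell prosubstrate reduction read repeatedly during 40 h treatment at 37 C.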

[8] = qHTS assay to identify small molecule agonists of H2AX - cell viability counter screen (AID 1224847; calls by dose curve; also: top concentration of the series differs between compounds; nearly all actives have a fitted effect of over 30% in size)
How it was run: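 After overnight plating of 1000 CHO-K1 cells per well, a 15-concentration compound series was applied for 3 hr at 37C. Luminescence from CellTiter-Glo, read following 30 min at room temperature, reflected cell viability.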

[9] = qHTS assay to identify small molecule antagonists of the estrogen related receptor (ERR) signaling pathway from Tox21 library (AID 1224848); also: nearly all actives have a fitted effect of over 50% in size
How it was run: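 ERR reporter cell line (from NTP) seeded 2,000 cells/well, rested 6 h at 37 C/5% CO2, then pin-dosed with compounds in DMSO. After 18 h at 37 C, ONE-Glo added; luminescence read after 30 min at room temperature.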

[10] = qHTS assay to identify small molecule agonists of the estrogen related receptor (ERR) signaling pathway from Tox21 library (AID 1224849; calls by dose curve; also: nearly all actives have a fitted effect of over 15% in size); conditions: ERR reporter cell line, ONE-Glo luciferase, 18 h; at 92.4 µM (top of the series)
How it was run: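 Screening used an NTP-provided ERR luciferase cell line. Compounds in DMSO were added 6 h after seeding and left 18 h at 37 C before a 30 min ONE-Glo step and luminescence reading.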

SMILES: CCCCC(CC)CO[N+](=O)[O-] (stereo not drawn)
- Potency [1]: inactive
- Potency [2]: inactive
- outcome [3]: inactive
- Potency [4]: inactive
- Potency [5]: inactive
- Potency [6]: inactive
- Potency [7]: inactive

SMILES: C=CC(=O)NC(C)(C)CC(C)=O
- Potency [1]: inactive
- Potency [2]: inactive
- outcome [3]: inactive
- Potency [8]: inactive
- Potency [5]: inactive
- Potency [6]: inactive
- Potency [7]: inactive

SMILES: COC(=O)Cc1ccccc1
- Potency [1]: inactive
- Potency [2]: inactive
- outcome [3]: inactive
- Potency [8]: inactive
- Potency [5]: inactive
- Potency [6]: inactive
- Potency [7]: inactive

SMILES: CCOc1cccc(C2(N3CCN(c4ccccc4)CC3)CCC(C)CC2)c1 (stereo not drawn)
- Potency [1]: inactive
- Potency [2]: inactive
- outcome [3]: inactive
- Potency [8]: inactive
- Potency [5]: inactive
- Potency [6]: inactive
- Potency [7]: inactive

SMILES: CCC[N+](CCC)(CCC)CCC
- Potency [1]: inactive
- Potency [2]: inactive
- outcome [3]: inactive
- Potency [9]: inactive
- activity change, positive = activation [10]: -9.29%
- Potency [4]: inactive
- Potency [5]: inactive
- Potency [6]: inactive
- Potency [7]: inactive

SMILES: CC(C)(C)c1ccc(CCOc2ncnc3ccccc23)cc1
- Potency [1]: inactive
- Potency [2]: inactive
- outcome [3]: inactive
- Potency [8]: inactive
- Potency [5]: inactive
- Potency [6]: inactive
- Potency [7]: inactive

SMILES: CCOP(=S)(S)OCC
- Potency [1]: inactive
- Potency [2]: inactive
- outcome [3]: inactive
- Potency [9]: inactive
- activity change, positive = activation [10]: -3.44%
- Potency [4]: inactive
- Potency [5]: inactive
- Potency [6]: inactive
- Potency [7]: inactive

SMILES: C#CC(O)(C=CCl)CC (stereo not drawn)
- Potency [1]: inactive
- Potency [2]: inactive
- outcome [3]: inactive
- Potency [8]: inactive
- Potency [5]: inactive
- Potency [6]: inactive
- Potency [7]: inactive

SMILES: CCCCC(CC)COC(=O)c1c(Br)c(Br)c(Br)c(Br)c1C(=O)OCC(CC)CCCC (stereo not drawn)
- Potency [1]: inactive
- Potency [2]: inactive
- outcome [3]: inactive
- Potency [4]: inactive
- Potency [5]: inactive
- Potency [6]: inactive
- Potency [7]: inactive

SMILES: CCCN(CCC)C(=O)Cc1c(-c2ccc(Cl)cc2)nc2ccc(Cl)cn12
- Potency [1]: inactive
- Potency [2]: inactive
- Potency [8]: inactive
- Potency [4]: inactive
- Potency [5]: 5.35 µM (active)
- Potency [6]: inactive
- Potency [7]: inactive

SMILES: O=CC=O
- Potency [1]: inactive
- Potency [2]: inactive
- Potency [8]: inactive
- Potency [4]: inactive
- Potency [5]: inactive
- Potency [7]: inactive

SMILES: CC1(C)[C@H](C(=O)O[C@H](C#N)c2cccc(Oc3ccccc3)c2)[C@@H]1C=C(Br)Br
- Potency [1]: inactive
- Potency [2]: inactive
- Potency [8]: inactive
- activity change, positive = activation [10]: -23.2% and -24.2%
- Potency [4]: inactive
- Potency [5]: inactive
- Potency [6]: inactive
- Potency [7]: inactive

Reference: PubChem BioAssay (Tox21)
